# In paper PMC7862700, “An all-to-all approach to the identification of sequence-specific readers for epigenetic DNA modifications on cytosine”:
# Tests used:
# Assay in all cases: DAPPL (digital affinity profiling via proximity ligation, sequencing); 10 mM Tris-HCl pH 7.5, 50 mM NaCl, 1 mM DTT, 4% glycerol, room temperature, 30 min; GST-TFs on glutathione beads, 16-mer random dsDNA library, 0.1% formaldehyde crosslink after washing; high values mean tight binding
# FEV = target: T1, FEV (Homo sapiens, UniProt Q99581 1-238); conditions: protein: recombinant; tags: N-terminal GST; dsDNA, one strand shown
# T1 sequence: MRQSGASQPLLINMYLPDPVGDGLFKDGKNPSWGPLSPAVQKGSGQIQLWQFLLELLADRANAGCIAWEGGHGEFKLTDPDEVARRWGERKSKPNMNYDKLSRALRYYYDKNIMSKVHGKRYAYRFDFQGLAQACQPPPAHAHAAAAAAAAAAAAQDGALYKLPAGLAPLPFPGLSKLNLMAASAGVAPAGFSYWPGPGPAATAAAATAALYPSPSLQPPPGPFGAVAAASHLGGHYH
# In short: (§1)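 Beads coated with glutathione captured GST-fused human transcription factors that had been expressed in yeast, and the factors were then given DNA barcodes and pooled with a tag-only sample. The pools were incubated with 200 nmole of a random double-stranded 16-mer DNA library in Tris/NaCl/DTT/glycerol buffer for 30 min at room temperature, washed, crosslinked with 0.1% formaldehyde and proximity-ligated with BsaI/T4 ligase at 37 °C for 1 h. PCR amplification and Illumina NextSeq500 sequencing came last. Binding signal is each hexamer's read frequency for a factor divided by its frequency for the tag-only sample.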
# ETV5 = ETV5 (Homo sapiens, UniProt P41161 1-510); conditions: protein: recombinant; tags: N-terminal GST; dsDNA, one strand shown
# Chain of ETV5 (P41161 whole entry): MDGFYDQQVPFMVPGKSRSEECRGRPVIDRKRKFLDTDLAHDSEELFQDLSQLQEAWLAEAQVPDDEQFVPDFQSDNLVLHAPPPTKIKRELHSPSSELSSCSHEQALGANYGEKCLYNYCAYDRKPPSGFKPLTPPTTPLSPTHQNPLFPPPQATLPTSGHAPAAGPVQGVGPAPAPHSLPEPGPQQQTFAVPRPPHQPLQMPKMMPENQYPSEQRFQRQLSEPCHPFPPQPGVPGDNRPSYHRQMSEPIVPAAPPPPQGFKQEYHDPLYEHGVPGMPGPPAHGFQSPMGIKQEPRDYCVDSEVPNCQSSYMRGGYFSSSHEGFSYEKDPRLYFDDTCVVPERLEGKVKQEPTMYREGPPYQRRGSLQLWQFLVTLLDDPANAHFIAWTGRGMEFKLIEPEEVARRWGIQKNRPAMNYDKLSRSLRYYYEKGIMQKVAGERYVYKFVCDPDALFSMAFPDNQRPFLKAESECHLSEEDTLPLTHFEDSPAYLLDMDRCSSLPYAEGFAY
# In short: as §1
# HSF1 = HSF1 (Homo sapiens, UniProt Q00613 1-529); conditions: protein: recombinant; tags: N-terminal GST; chain copies: 3; dsDNA, one strand shown
# Chain of HSF1 (Q00613 whole entry): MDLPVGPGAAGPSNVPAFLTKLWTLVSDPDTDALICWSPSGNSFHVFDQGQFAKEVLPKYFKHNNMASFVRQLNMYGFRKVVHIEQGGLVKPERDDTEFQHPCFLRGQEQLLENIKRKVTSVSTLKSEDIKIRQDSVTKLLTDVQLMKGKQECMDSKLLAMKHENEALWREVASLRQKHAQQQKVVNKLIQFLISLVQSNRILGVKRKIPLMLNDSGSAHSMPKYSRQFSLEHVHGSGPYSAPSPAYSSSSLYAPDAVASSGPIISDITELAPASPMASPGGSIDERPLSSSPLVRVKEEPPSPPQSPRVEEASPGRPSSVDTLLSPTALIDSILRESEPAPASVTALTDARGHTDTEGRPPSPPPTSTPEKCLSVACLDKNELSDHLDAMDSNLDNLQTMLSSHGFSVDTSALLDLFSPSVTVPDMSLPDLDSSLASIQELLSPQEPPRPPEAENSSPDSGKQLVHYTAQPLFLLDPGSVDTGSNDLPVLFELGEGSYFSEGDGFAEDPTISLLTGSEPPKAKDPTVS
# In short: as §1
# SPIC = target: T2, SPIC (Homo sapiens, UniProt Q8N5J4 1-248); conditions: protein: recombinant; tags: N-terminal GST; dsDNA, one strand shown
# T2 sequence: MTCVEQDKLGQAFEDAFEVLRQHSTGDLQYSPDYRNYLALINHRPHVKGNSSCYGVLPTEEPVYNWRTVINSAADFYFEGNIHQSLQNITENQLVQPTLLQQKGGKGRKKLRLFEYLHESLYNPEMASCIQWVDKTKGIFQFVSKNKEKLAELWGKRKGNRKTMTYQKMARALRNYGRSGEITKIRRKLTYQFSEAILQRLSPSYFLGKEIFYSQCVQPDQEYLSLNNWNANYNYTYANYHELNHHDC
# In short: as §1
# ELF4 = ELF4 (Homo sapiens, UniProt Q99607 1-663); conditions: protein: recombinant; tags: N-terminal GST; dsDNA, one strand shown
# Chain of ELF4 (Q99607 whole entry): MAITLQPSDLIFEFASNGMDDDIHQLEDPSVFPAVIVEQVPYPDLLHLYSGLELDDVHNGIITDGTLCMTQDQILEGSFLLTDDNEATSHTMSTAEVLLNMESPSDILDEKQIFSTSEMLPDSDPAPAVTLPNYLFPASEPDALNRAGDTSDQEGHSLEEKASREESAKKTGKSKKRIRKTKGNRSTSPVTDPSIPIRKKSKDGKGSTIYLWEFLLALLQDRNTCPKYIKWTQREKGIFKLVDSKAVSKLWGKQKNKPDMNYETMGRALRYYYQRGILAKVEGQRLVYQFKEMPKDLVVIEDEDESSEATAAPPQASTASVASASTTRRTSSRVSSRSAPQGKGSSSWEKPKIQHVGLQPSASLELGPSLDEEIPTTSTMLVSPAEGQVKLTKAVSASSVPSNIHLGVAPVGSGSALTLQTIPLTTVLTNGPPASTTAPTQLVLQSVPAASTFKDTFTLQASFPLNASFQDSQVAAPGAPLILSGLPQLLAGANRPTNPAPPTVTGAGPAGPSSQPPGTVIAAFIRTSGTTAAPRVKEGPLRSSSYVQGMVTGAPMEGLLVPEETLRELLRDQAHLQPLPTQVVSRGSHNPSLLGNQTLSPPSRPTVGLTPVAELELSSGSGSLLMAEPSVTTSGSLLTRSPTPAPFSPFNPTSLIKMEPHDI
# In short: as §1
# ELK4 = target: T3, ELK4 (Homo sapiens, UniProt P28324-2 1-405); conditions: protein: recombinant; tags: N-terminal GST; dsDNA, one strand shown
# T3 sequence: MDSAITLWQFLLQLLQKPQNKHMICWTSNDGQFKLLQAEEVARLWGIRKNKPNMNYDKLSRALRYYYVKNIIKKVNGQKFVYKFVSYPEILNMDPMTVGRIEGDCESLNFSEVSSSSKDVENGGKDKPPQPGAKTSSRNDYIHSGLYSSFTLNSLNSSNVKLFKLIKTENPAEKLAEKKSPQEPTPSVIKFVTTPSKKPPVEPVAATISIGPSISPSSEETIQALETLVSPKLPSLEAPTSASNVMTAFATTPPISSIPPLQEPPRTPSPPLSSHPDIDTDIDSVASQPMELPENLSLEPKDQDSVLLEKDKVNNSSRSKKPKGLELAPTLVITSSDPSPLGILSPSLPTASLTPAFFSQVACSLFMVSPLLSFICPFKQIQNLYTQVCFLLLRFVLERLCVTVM
# In short: as §1
# ETV2 = target: T4, ETV2 (Homo sapiens, UniProt O00321 1-342); conditions: protein: recombinant; tags: N-terminal GST; dsDNA, one strand shown
# T4 sequence: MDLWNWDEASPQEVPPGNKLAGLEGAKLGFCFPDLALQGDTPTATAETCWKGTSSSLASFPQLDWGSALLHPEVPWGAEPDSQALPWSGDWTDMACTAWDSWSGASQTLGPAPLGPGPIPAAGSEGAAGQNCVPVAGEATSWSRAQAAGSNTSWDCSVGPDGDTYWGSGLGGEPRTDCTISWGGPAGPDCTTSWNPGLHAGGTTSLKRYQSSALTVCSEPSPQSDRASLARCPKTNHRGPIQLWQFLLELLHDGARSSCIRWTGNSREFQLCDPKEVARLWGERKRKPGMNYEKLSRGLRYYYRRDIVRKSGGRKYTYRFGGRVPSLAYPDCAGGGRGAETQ
# In short: as §1
# ELF3 = target: T5, ELF3 (Homo sapiens, UniProt P78545 1-371); conditions: protein: recombinant; tags: N-terminal GST; dsDNA, one strand shown
# T5 sequence: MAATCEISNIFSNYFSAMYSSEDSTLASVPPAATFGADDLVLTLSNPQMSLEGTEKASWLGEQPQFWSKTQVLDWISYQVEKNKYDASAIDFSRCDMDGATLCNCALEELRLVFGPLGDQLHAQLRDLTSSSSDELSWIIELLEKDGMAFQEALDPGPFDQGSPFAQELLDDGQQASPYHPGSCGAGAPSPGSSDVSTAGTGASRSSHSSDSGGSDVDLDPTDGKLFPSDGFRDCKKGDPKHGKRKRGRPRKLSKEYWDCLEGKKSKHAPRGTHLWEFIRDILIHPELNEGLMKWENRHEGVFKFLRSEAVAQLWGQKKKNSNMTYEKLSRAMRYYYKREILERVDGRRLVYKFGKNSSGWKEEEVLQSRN
# In short: as §1
# CRX = CRX (Homo sapiens, UniProt O43186 1-299); conditions: protein: recombinant; tags: N-terminal GST; dsDNA, one strand shown
# Chain of CRX (O43186 whole entry): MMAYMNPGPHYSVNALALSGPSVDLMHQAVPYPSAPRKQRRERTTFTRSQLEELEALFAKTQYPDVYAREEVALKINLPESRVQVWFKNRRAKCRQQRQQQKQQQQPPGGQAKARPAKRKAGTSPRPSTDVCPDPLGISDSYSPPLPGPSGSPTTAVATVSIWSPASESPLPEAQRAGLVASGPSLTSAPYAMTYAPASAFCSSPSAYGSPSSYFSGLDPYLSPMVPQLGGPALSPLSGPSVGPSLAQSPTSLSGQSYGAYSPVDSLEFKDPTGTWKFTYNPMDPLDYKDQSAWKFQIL
# In short: as §1
# ETV1 = ETV1 (Homo sapiens, UniProt P50549 1-477); conditions: protein: recombinant; tags: N-terminal GST; dsDNA, one strand shown
# Chain of ETV1 (P50549 whole entry): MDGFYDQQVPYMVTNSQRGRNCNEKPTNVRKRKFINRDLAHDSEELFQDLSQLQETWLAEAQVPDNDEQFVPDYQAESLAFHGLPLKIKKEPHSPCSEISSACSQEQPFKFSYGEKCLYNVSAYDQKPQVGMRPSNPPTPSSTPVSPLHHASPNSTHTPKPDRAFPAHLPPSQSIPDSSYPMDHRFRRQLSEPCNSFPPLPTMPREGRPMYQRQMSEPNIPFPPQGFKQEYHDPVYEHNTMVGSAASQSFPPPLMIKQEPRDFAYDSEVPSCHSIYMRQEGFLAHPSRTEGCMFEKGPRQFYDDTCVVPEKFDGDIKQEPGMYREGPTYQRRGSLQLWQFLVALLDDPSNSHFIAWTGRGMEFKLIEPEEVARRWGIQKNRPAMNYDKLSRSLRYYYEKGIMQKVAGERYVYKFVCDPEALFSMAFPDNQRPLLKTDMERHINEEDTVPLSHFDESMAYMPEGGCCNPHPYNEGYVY
# In short: as §1
# ERF = target: T6, ERF (Homo sapiens, UniProt P50548 1-548); conditions: protein: recombinant; tags: N-terminal GST; dsDNA, one strand shown
# T6 sequence: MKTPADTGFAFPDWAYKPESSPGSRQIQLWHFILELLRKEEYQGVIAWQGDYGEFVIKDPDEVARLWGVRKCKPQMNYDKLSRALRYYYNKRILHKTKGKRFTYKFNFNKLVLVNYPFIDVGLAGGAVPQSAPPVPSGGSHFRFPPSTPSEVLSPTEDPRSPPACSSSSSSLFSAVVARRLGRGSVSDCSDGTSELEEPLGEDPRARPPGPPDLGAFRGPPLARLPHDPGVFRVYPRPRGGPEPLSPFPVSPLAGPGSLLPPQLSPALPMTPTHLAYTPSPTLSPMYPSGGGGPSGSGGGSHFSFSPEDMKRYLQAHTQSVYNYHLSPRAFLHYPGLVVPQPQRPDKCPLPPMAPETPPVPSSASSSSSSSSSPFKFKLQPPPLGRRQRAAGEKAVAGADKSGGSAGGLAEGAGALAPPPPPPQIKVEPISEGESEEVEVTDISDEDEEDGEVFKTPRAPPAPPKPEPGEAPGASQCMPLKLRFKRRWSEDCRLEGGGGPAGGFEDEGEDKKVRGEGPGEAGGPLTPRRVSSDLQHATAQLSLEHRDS
# In short: as §1
# ETV3L = target: T7, ETV3L (Homo sapiens, UniProt Q6ZN32 1-361); conditions: protein: recombinant; tags: N-terminal GST; dsDNA, one strand shown
# T7 sequence: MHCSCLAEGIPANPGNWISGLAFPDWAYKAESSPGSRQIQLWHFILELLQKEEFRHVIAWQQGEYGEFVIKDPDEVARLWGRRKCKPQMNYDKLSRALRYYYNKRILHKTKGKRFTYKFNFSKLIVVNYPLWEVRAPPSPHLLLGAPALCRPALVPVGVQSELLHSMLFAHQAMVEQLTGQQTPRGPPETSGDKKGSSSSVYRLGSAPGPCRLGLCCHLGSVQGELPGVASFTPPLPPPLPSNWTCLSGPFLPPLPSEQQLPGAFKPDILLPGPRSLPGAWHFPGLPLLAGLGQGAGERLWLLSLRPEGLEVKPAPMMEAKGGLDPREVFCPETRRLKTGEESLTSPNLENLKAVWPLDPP
# In short: as §1
# ETS2 = target: T8, ETS2 (Homo sapiens, UniProt P15036 1-469); conditions: protein: recombinant; tags: N-terminal GST; dsDNA, one strand shown
# T8 sequence: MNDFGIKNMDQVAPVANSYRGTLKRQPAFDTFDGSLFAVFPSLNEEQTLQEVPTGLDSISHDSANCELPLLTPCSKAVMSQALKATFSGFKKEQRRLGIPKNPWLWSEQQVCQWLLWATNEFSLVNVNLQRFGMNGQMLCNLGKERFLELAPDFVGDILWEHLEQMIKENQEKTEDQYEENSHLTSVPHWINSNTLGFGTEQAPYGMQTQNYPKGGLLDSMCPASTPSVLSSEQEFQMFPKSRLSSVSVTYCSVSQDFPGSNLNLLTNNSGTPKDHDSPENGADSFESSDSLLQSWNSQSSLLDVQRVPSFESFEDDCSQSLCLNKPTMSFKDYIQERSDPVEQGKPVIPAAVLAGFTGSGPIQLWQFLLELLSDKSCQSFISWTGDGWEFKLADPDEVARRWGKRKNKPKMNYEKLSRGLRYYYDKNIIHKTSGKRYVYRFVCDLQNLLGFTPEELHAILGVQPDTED
# In short: as §1
# SPDEF = target: T9, SPDEF (Homo sapiens, UniProt O95238 1-335); conditions: protein: recombinant; tags: N-terminal GST; dsDNA, one strand shown
# T9 sequence: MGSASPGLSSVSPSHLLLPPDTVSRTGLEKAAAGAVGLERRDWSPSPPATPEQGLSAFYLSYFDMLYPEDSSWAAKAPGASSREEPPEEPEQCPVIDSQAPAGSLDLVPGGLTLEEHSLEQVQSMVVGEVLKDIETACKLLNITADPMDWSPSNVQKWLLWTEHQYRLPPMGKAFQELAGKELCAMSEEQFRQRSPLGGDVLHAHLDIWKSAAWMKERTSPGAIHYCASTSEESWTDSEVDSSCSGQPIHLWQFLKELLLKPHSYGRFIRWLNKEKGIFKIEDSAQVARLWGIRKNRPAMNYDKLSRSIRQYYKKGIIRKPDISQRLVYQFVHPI
# In short: as §1
# ETV7 = target: T10, ETV7 (Homo sapiens, UniProt Q9Y603 1-341); conditions: protein: recombinant; tags: N-terminal GST; dsDNA, one strand shown
# T10 sequence: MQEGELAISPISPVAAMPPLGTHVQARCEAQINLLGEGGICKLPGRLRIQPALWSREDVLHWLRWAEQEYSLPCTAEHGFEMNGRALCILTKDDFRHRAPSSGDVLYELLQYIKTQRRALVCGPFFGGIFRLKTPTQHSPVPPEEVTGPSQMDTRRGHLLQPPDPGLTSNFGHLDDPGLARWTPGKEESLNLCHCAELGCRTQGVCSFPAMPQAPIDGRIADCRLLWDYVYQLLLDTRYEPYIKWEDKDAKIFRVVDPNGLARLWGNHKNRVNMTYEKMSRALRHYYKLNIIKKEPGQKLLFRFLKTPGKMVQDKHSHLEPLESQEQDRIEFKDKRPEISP
# In short: as §1
# ELF5 = target: T11, ELF5 (Homo sapiens, UniProt Q9UKW6-2 1-255); conditions: protein: recombinant; tags: N-terminal GST; dsDNA, one strand shown
# T11 sequence: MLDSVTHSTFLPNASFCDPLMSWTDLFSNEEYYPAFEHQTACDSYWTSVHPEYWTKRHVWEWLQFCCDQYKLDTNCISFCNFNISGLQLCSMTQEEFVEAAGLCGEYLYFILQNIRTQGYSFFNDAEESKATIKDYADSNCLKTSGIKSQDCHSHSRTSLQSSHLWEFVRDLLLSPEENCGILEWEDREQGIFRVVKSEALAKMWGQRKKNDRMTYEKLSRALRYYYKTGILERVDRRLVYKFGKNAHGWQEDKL
# In short: as §1
# ETV3 = target: T12, ETV3 (Homo sapiens, UniProt P41162-2 1-143); conditions: protein: recombinant; tags: N-terminal GST; dsDNA, one strand shown
# T12 sequence: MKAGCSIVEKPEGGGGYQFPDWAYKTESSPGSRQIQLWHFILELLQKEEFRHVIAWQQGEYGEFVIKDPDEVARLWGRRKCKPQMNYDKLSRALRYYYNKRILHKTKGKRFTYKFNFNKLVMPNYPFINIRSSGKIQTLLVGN
# In short: as §1
# ETV6 = ETV6 (Homo sapiens, UniProt P41212 1-452); conditions: protein: recombinant; tags: N-terminal GST; dsDNA, one strand shown
# Chain of ETV6 (P41212 whole entry): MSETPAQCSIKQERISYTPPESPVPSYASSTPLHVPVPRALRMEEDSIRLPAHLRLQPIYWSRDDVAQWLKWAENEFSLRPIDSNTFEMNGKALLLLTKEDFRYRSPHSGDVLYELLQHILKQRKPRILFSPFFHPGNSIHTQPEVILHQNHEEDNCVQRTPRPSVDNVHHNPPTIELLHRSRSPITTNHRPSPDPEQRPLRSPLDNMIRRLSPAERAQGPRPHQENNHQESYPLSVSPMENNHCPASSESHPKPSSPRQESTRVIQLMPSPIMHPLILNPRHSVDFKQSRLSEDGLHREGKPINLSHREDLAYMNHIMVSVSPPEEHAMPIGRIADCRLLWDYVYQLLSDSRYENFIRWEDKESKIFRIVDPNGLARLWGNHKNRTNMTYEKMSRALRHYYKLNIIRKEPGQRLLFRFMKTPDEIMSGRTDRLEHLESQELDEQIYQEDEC
# In short: as §1
sequence,measurement,setting,value
AACAAA,binding signal,FEV,"1.2 fold enrichment (6-mer frequency, TF over GST control)"
same,binding signal,ETV5,"1.11 fold enrichment (6-mer frequency, TF over GST control)"
same,binding signal,HSF1,"1.18 fold enrichment (6-mer frequency, TF over GST control)"
same,binding signal,SPIC,"1.14 fold enrichment (6-mer frequency, TF over GST control)"
same,binding signal,ELF4,"1.16 fold enrichment (6-mer frequency, TF over GST control)"
same,binding signal,ELK4,"1.17 fold enrichment (6-mer frequency, TF over GST control)"
same,binding signal,ETV2,"1.26 fold enrichment (6-mer frequency, TF over GST control)"
same,binding signal,ELF3,"1.21 fold enrichment (6-mer frequency, TF over GST control)"
same,binding signal,CRX,"1.14 fold enrichment (6-mer frequency, TF over GST control)"
same,binding signal,ETV1,"1.19 fold enrichment (6-mer frequency, TF over GST control)"
same,binding signal,ERF,"1.2 fold enrichment (6-mer frequency, TF over GST control)"
same,binding signal,ETV3L,"1.14 fold enrichment (6-mer frequency, TF over GST control)"
same,binding signal,ETS2,"1.22 fold enrichment (6-mer frequency, TF over GST control)"
same,binding signal,SPDEF,"1.11 fold enrichment (6-mer frequency, TF over GST control)"
same,binding signal,ETV7,"1.13 fold enrichment (6-mer frequency, TF over GST control)"
same,binding signal,ELF5,"1.16 fold enrichment (6-mer frequency, TF over GST control)"
same,binding signal,ETV3,"1.15 fold enrichment (6-mer frequency, TF over GST control)"
same,binding signal,ETV6,"1.18 fold enrichment (6-mer frequency, TF over GST control)"
